# Reference: PubChem BioAssay AID2283197 (EPA ToxCast)
# Calls of active or inactive are those of the source. Rule for the calls: active = hit-call score of the fitted dose curve at least 0.9, where 1 is the maximum; inactive = score below 0.9.
# Biological target: human Protein Kinase D2 (PKD2), PRKD2 (gene 25865) (UniProt Q9BZL6)
# Assay: NVS_ENZ_hPKD2: NovaScreen (NVS) Enzymatic Assay for human Protein Kinase D2 (PKD2)
# Experimental: NVS_ENZ_hPKD2 is a biochemical, single-readout assay that uses extracted gene-proteins in a cell-free assay. Measurements were taken 1 hour after chemical dosing in a 384-well plate.NVS_ENZ_hPKD2 is one of one assay component(s) measured or calculated from the NVS_ENZ_hPKD2 assay. It is designed to make measurements of enzyme activity, a form of enzyme reporter, as detected with fluorescence intensity signals by Fluorescence and electrophoretic mobility shift technology.Data from the assay component NVS_ENZ_hPKD2 was analyzed into 1 assay endpoint. This assay endpoint, NVS_ENZ_hPKD2, was analyzed in the positive analysis fitting direction relative to DMSO as the negative control and baseline of activity. Using a type of enzyme reporter, loss-of-signal activity can be used to understand changes in the enzymatic activity as they relate to the gene PRKD2. Furthermore, this assay endpoint can be referred to as a primary readout, because this assay has produced multiple assay endpoints where this one serves a enzymatic activity function. To generalize the intended target to other relatable targets, this assay endpoint is annotated to the kinase intended target family, where the subfamily is serine/threonine kinase.
# Binding assays used specific radioligands (tritiated, iodinated) with non-radioactive competitive displacement ligands in agonist or antagonist protocols (as indicated) and various reference compounds and inhibitors to titrate specific binding to receptors and transporters. Most enzyme assays (CYPs, kinases, phosphatases, proteases, HDACs) used recombinant protein and specific substrates (fluorescence mostly, some colorimetric and radioactive) and inhibitors, followed by a biochemical separation of substrate and product. All assays for the biochemical HTS were initially run in duplicate at a single concentration (10 uM for CYP450 assays and 25 uM for all others). Assay-chemical combinations meeting a pre-defined threshold (e.g., 30% inhibition and other criteria defined below) were then run in singleton concentration-response format with maximum concentration of 20 uM for CYPs and 50 uM for all others. Each assay was run with positive and negative controls, and concurrent controls on every plate. The follow-up (secondary) screen tested active chemical-pairs in concentration series, as well as a few additional assays not tested in the primary screen, some selected negative inactives, and several cases re-run in the concentration series for confirmatory purposes.
# Chain of human Protein Kinase D2 (PKD2), PRKD2 (gene 25865) (Q9BZL6 whole entry, looked up): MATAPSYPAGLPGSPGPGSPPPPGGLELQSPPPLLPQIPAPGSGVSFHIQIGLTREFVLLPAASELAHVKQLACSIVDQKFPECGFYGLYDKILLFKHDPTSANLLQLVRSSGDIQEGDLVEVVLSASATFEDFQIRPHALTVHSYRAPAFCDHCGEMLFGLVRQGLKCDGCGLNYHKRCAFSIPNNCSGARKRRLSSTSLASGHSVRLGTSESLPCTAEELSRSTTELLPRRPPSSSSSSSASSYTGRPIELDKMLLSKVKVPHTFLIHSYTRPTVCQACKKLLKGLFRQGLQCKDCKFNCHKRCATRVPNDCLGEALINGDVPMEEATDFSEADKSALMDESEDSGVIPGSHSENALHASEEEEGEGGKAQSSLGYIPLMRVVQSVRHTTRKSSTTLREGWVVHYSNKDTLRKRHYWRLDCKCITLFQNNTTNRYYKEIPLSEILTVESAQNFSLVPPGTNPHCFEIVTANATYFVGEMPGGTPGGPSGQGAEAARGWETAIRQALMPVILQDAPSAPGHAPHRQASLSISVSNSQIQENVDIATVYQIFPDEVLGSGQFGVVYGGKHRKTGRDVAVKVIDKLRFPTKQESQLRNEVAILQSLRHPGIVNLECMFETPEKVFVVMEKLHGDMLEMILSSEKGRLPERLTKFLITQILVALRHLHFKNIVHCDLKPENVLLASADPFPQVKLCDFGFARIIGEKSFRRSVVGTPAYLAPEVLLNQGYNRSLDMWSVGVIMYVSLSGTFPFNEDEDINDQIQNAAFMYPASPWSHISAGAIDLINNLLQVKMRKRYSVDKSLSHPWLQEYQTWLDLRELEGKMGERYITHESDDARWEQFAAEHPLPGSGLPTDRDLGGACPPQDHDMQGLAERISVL
Structure (SMILES),outcome,AC50
O=C(Nc1ccccc1)Nc1cnns1,inactive,–
Oc1ccc(Cl)cc1Cc1ccccc1,–,25 µM (active)
O=C(Nc1ccccc1)Nc1ccnc(Cl)c1,inactive,–
COc1ccc(C(c2ccc(OC)cc2)C(Cl)(Cl)Cl)cc1,inactive,–
